Assay [1] in a line: P-glycoprotein substrates identified in KB-8-5-11 adenocarcinoma cell line, qHTS therapeutic library screen (AID 1346987). Note: nearly all actives have a fitted effect of over 65% in size. Note: potency is the fitted concentration of half-maximal effect. The procedure, abridged:
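Human cervical adenocarcinoma KB-8-5-11 cells, selected in colchicine to over-express P-gp and assayed without it, were exposed for 72 h to titrated compounds. An ATP-based luminescent viability signal gave AC50.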
(qHTS replaces the single test concentration by a dilution series.)

Assay [2] is described as follows: NS1 protein of Zika virus - qHTS assay to identify small molecule inhibitors in human HEK 293 cells (AID 1347053). Note: nearly all actives have a fitted effect of over 55% in size. Note: potency is the fitted concentration of half-maximal effect. Put shortly:
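In this cell-based screen, HEK 293 cultures received compound for one hour before Zika MR766 at MOI = 0.5. NS1 was quantified 24 hours later by TR-FRET, normalized to virus-free wells and infected wells.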

The nature of assay [3]: qHTS of pediatric cancer cell lines to identify multiple opportunities for drug repurposing: Primary screen for DAOY cells (AID 1347090). Note: series mostly up to about 46 µM; nearly all actives have a fitted effect of over 55% in size. The procedure, abridged: (§1)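 Cell viability, CellTiter-Glo luminescence; 500-1,000 cells/well, 8- or 11-point titration, 48 h compound exposure at 37 degrees C, 5% CO2. Controls: DMSO neutral, bortezomib 2.3 µM final as positive.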
A short description of assay [4]: qHTS of pediatric cancer cell lines to identify multiple opportunities for drug repurposing: Primary screen for SJ-GBM2 cells (AID 1347091). Note: potency is the fitted concentration of half-maximal effect. The procedure, abridged: as §1
Assay [5] is described as follows: qHTS of pediatric cancer cell lines to identify multiple opportunities for drug repurposing: Primary screen for A673 cells (AID 1347092). Note: nearly all actives have a fitted effect of over 45% in size. Note: potency is the fitted concentration of half-maximal effect. The procedure, abridged: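 Titration-based qHTS on A673 cells: MIPE compounds spanned 11 points (0.78 nM to 46 µM final), NPC compounds 8 points (0.59 nM to 46 µM final). Viability after 48 h was measured by ATP luminescence.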

A short description of assay [6]: qHTS of pediatric cancer cell lines to identify multiple opportunities for drug repurposing: Primary screen for SK-N-MC cells (AID 1347093). Note: potency is the fitted concentration of half-maximal effect. The procedure, abridged: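 Metabolically active cells were quantified by ATP-dependent luminescence (CellTiter-Glo, 15 min at room temperature) following 48 h treatment. Cells had been plated at 500-1,000 per well and settled for 5 h beforehand.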

Assay [7] in a line: qHTS of pediatric cancer cell lines to identify multiple opportunities for drug repurposing: Primary screen for BT-37 cells (AID 1347094). Note: potency is the fitted concentration of half-maximal effect. Put shortly:
(§2)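 ATP-based luminescence (CellTiter-Glo) quantifies viability after a 48-hour exposure. Compounds are dosed across 8 or 11 final concentrations; DMSO and 2.3 µM bortezomib serve as controls.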

Assay [8] in a line: qHTS of pediatric cancer cell lines to identify multiple opportunities for drug repurposing: Primary screen for NB-EBc1 cells (AID 1347095). Note: potency is the fitted concentration of half-maximal effect. Put shortly: as §2
Assay [9] in a line: qHTS of pediatric cancer cell lines to identify multiple opportunities for drug repurposing: Primary screen for U-2 OS cells (AID 1347096). Note: nearly all actives have a fitted effect of over 50% in size. Note: potency is the fitted concentration of half-maximal effect. Put shortly:
(§3)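 Cells (500-1,000/well) rested 5 h, then received compounds for 48 h; metabolically active cells were measured by CellTiter-Glo luminescence. Final concentrations spanned up to 46 µM (MIPE, 11-point) or 0.59 nM-46 µM (NPC, 8-point) in primary screens, 11-point in follow-ups.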

Assay [10] can be described thus: qHTS of pediatric cancer cell lines to identify multiple opportunities for drug repurposing: Primary screen for Saos-2 cells (AID 1347097). Note: nearly all actives have a fitted effect of over 40% in size. Note: potency is the fitted concentration of half-maximal effect. The procedure, abridged: as §2
Assay [11] can be described thus: qHTS of pediatric cancer cell lines to identify multiple opportunities for drug repurposing: Primary screen for SK-N-SH cells (AID 1347098). Note: nearly all actives have a fitted effect of over 65% in size. Note: potency is the fitted concentration of half-maximal effect. The procedure, abridged: as §3
Assay [12] can be described thus: qHTS of pediatric cancer cell lines to identify multiple opportunities for drug repurposing: Primary screen for TC32 cells (AID 1347089). Note: nearly all actives have a fitted effect of over 60% in size. Note: potency is the fitted concentration of half-maximal effect. The procedure, abridged: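 A viability screen of TC32 cells was run over 48 h, with primary MIPE doses spanning 0.78 nM–46 µM and NPC doses 0.59 nM–46 µM. ATP luminescence (CellTiter-Glo) served as the read-out.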

Values joined by “and” are separate entries in the source; they are usually repeats but may differ in a detail not shown here. Identical values can stand only once. Records with an inconclusive call do not appear. Active and inactive are the calls of the source. Calls come from the whole dose curve; as a rule, active = well fitted curve in the direction sought with a large enough effect; inconclusive = small, poorly fitted or top-dose-only effect, or another doubt; inactive = no such curve, though single readings can be large; an effect the other way counts as inactive or inconclusive.

Regarding `CC(C)=CCCC(C)=CCCC(C)=CCCC(C)=CCCC(C)=CCCC(C)=CCCC(C)=CCCC(C)=CCCC(C)=CCO`, the Potency entry in assay [1], in [2], in assay [3], in assay [4], in assay [5] and in [6] was “inactive” throughout. The Potency result in assay [7], in [8], in [9], in [10] and in assay [11] was “inactive” in each case.
For `CCCCCOC(=O)Nc1nc(=O)n([C@@H]2O[C@H](C)[C@@H](O)C2O)cc1F` (stereo partly drawn), the Potency result in assay [1], in assay [2], in assay [12], in assay [4], in assay [5] and in [8] was “inactive” each time. For the same compound, the Potency entry in assay [9] and in [11] was “inactive” in each case.
On to `NCc1c[nH]c(=S)n1[C@H]1CCc2c(F)cc(F)cc2C1`, for which the Potency result in assay [1], in assay [2], in assay [12] and in assay [9] was “inactive” throughout. In addition, the Potency in assay [5] is 18.7 µM (active); in assay [6], 10.5 µM (active); in assay [7], 30.6 µM (active); in assay [8] it was 23.5 µM (active); in [10], 18.7 µM (active).
For the compound `O=C1Nc2ccc(I)cc2C1=Cc1cc(Br)c(O)c(Br)c1`, the Potency result in assay [1], in assay [2], in assay [12], in assay [7] and in assay [11] was “inactive” throughout. Also, the Potency is 14.8 µM (active) in [5] and 8.33 µM (active) in assay [6].
Consider `CC1=C(C(=O)Nc2cc3cn[nH]c3cc2F)C(c2ccc(C(F)(F)F)cc2)CC(=O)N1` (stereo not drawn), for which the Potency result in assay [1], in assay [2], in assay [12] and in assay [7] was “inactive” each time.
Take `COc1cc2c(cc1OC)[C@@H]1Cc3ccc(OC)c(OC)c3CN1CC2`: the Potency result in assay [1], in assay [2], in [12], in assay [4], in [6] and in assay [9] was “inactive” each time. The Potency entry in assay [10] was “inactive”.
Regarding `Cc1cc(CS(=O)(=O)c2ccccc2)cc(OCc2ccc(CN3CCC[C@H]3CO)cc2)c1`, the Potency in [1] was 4.18 µM (active); in assay [5] it was 5.9 µM (active); in [6] it was 2.64 µM (active). Also, the Potency result in [2], in [12], in [8] and in assay [9] was “inactive” in each case.
In the case of `O=C(Nc1cccc(Cl)c1)Nc1ncc(CCNc2ncnc3ccsc23)s1`, the Potency is 1.16 µM (active) in assay [1], 0.739 µM (active) in [12], 14.8 µM (active) in assay [5] and 2.96 µM (active) in assay [10]. For the same compound, in [2], the Potency result was “inactive”.
For the compound `CC(C)c1onc(-c2c(Cl)cccc2Cl)c1COc1ccc(C=Cc2cccc(C(=O)O)c2)c(Cl)c1`, the Potency result in assay [1], in assay [2] and in assay [12] was “inactive” throughout. The Potency in assay [6] was 16.6 µM (active).
`COc1cc([C@H]2Oc3cc([C@H]4Oc5cc(O)cc(O)c5C(=O)[C@H]4O)ccc3O[C@H]2CO)ccc1O`: the Potency entry in assay [1], in assay [2], in assay [12], in assay [9] and in assay [10] was “inactive” throughout. Also, the values for the Potency in [5] and in assay [6] were 23.5 µM (active) and 20.9 µM (active), respectively.
For the compound `CC1(C)C(N(O)C(=O)Nc2ccc(Cl)cc2)N(c2ccc(Cl)cc2)C(=O)N1CC(=O)NN=CC=Cc1ccc([N+](=O)[O-])o1` (stereo not drawn), the Potency entry in assay [1], in assay [2], in assay [12] and in assay [9] was “inactive” throughout. Further, the Potency in assay [4] was 18.7 µM (active); in assay [5], 23.5 µM (active).
As for `CN(C)CCN(C)C(=O)c1ccc(NC(=O)Nc2ccc(-c3nc(N4CCOCC4)c4ccn(CC(F)(F)F)c4n3)cc2)cc1`, the Potency result in assay [1] was “inactive”. For the same compound, the Potency in assay [2] was 3.32 µM (active); in [12], 0.147 µM (active); in assay [5], 2.96 µM (active); in [7], 0.0485 µM (active); in assay [8] it was 0.935 µM (active); in [9], 4.69 µM (active). For the same compound, the results for the Potency in [10] and in [11] were 0.418 µM (active) and 7.64 µM (active), respectively.
As to `CCOc1ccccc1N=Nc1c(C)[nH]n(-c2nc(-c3ccccc3)cs2)c1=O`, the Potency result in assay [1], in assay [2], in assay [12], in [8] and in [9] was “inactive” throughout. For the same compound, in [6], the Potency was 0.209 µM (active).
On to `C[C@H](c1ccc(F)cc1CCCC(=O)O)N(c1cc(F)ccc1F)S(=O)(=O)c1ccc(Cl)cc1`, for which the Potency entry in [1], in assay [2], in assay [12], in assay [8] and in assay [9] was “inactive” throughout. Also, the figures for the Potency in assay [5], in [6] and in assay [11] were 18.7 µM (active), 3.72 µM (active) and 19.2 µM (active), respectively.
With `NC(N)=Nc1nc(CSCCC(N)=NS(N)(=O)=O)cs1`, the Potency result in [1], in assay [2], in assay [12], in assay [7], in assay [9] and in [10] was “inactive” each time. In addition, the figures for the Potency in assay [5], in assay [6] and in [11] were 11.8 µM (active), 10.5 µM (active) and 19.2 µM (active), respectively.
Take `COc1ccc(CCN(C)CCCOc2ccc(S(=O)(=O)c3[nH]c4ccccc4c3C(C)C)cc2)cc1OC`: the Potency entry in assay [1], in assay [2] and in assay [12] was “inactive” in each case. Also, the Potency in assay [7] is 19.3 µM (active); in assay [8] it was 20.9 µM (active).
Consider `CN(C)CCOc1ccc(C(=C(CCCl)c2ccccc2)c2ccccc2)cc1`, for which the Potency entry in [1], in [2], in assay [12], in [5], in [6] and in [11] was “inactive” in each case.
`NS(=O)(=O)c1cc(Cl)c(Cl)c(S(N)(=O)=O)c1`: the Potency result in assay [1], in assay [2], in assay [3], in [4], in assay [5] and in [6] was “inactive” in each case. For the same compound, the Potency result in assay [8], in assay [10] and in assay [11] was “inactive” throughout.
For the compound `COc1c(C)c2c(c(O)c1CC=C(C)CCC(=O)O)C(=O)OC2`, the Potency in [1] was 6.62 µM (active); in assay [2] it was 0.526 µM (active); in assay [12], 5.23 µM (active); in assay [6], 1.18 µM (active); in assay [7], 1.53 µM (active); in assay [8], 0.743 µM (active). Moreover, the Potency result in assay [10] was “inactive”.
Take `CC[C@H](CC#N)OC(=O)N[C@@H](C)c1cccc(NC(=O)Nc2ccc(-c3cnco3)c(OC)c2)c1`: the Potency in assay [1] was 5.9 µM (active) and 5.8 µM (active); in [2], 0.235 µM (active); in [12], 1.04 µM (active); in assay [5] it was 0.743 µM (active); in assay [6], 0.59 µM (active); in assay [7], 0.485 µM (active). Besides, the figures for the Potency in assay [8] and in assay [10] were 0.296 µM (active) and 18.7 µM (active), respectively. In [11], the Potency entry was “inactive”.

The values are drawn from PubChem BioAssay (NCATS).
